Results on 40 sequences are retold here after the supplement of paper PMC6555819.

The experiment concerns VDR:RXRa (NR concentration 270 nM, RXRa partner concentration 90 nM). As to the kind of experiment: PBM binding z-score (relative to random genomic background probes); higher = stronger binding; sequences stand for … in GC…GCGATTGACAGCGTAGAATGAAGG
Here is the method: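 Protein-binding microarray (Agilent 4x180K custom design, double-stranded 60-nt probes: 5' GC cap, 34-nt variable region, 24-nt constant primer region; full probe sequence given). Purified or IVT nuclear receptor:RXRα heterodimers (3:1 NR:RXRα, mostly 270:90 nM) or homodimers were incubated for 1 h in PBS with 2% milk and no ligand, then detected with Alexa488 antibodies. Fluorescence from o1-orientation probes (~5 replicates averaged) was converted to z-scores against 500 random hg19 background probes. Variable regions are seed direct-repeat (DR0–DR5) sites, all their single-nucleotide variants and half-site ablations.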
The sequence ATCTCCAGGTAAAAGTTCAGTGAATCCCGAGGAT showed a PBM binding z-score of 1.43.
Under TATACAGGGTCAAAGGCCAGAGTCCGAATGTCGA stands 4.8.
Take TGAATGAGGTTATAAGATCAGGGCACGTTGCAAA: the PBM binding z-score was 1.21.
Under TCTGCTAGGTCAACGATGGTCAGCTAATCTGCTA stands 1.54.
As for TATACAGGGTCAAAGGCCAGATTACGAATGTCGA, the figure is 4.85.
For TGTCAAAGTTCAAAGGTACCGTAAGTATCCACAC, the PBM binding z-score stood at 4.41.
Under ATATGTAGGTTAGCTGGGGTAATTCAGACTAGGC stands 0.945; under CCTAGCAGGCCAGGCTCACTCAAGCATTTCGCTT, -0.772.
Under ATATGTACGTTAGCTGGGGTCATTCAGACTAGGC stands 5.16.
As for GATACAGGGTCGAGGCCAGAGTACGCGTATTGAT, the figure is 1.41; as for GATACAGGGACAGCTAGAGGCCAGAGTATGGAAA, -0.526; as for GGAACGAGTGCATTCGAGTTGATAGCATGGCGAT, 2.95.
For GCATATAGGTAATACAAGGTGAAAGTGCGATTGT, the PBM binding z-score is 0.469.
As for ACTATTAGTTGACACGAGGGCAACCGATAGGTTG, the PBM binding z-score was 1.4.
Under ATATGTAGGTTAGCTGGGGTCATCCAGACTAGGC stands 6.18; under CGTCAAAGTTCAACTAAGGTACCGTAAAGCACGC, 4.4.
As for CAAACTAGGTCAAAGGTCAAAGTGGAGCCAACCA, the PBM binding z-score was determined as 6.72.
As for CACCCTAGGTCAGGGCCAGTATAGGAGGAACGTT, the figure is 0.555; as for CCTATAAGTTGACCATAAGGGCAACCGAAGCTCG, 1.06.
With CGTTCAAGGTCAATGCTAGGTCAGTGAAAGCATT, the PBM binding z-score turned out to be 4.78.
Under GCATATAGTTAATACAAGGTGAAAGTCCGATTGT stands 0.11; under AGTCAAAGCTCACTAGGTAACGTAAGATTCAGCT, -0.551.
As for CGTCCAAGGTCAATGCCAGGTCAGTGAAAGCATT, the figure is 4.96; as for TAGCCGAGGTCATGGGCCAGTATACCACGCGAAC, 5.46.
On to TAGCCTAGGTCATGCAGGGGCCAGTATAGAAAGC, for which the PBM binding z-score came out at 2.7.
Under CCTACCAGGCCAATCTGGGTCACTCAAGGCTTGA stands 0.999; under CCGAGTAGGTTGTGGGGCATTCAGGCAACGGTGA, -0.367.
Under ATGGAAAGGTCGAGGTGAGTATAGAGAAAGGGAA stands 2.81; under TCTTGTAGATCCAGCAGGTTAAGAAAGCCTGAGT, 0.306.
On to TCTGCTAGGTCAACGATGCTCAGCTAATCTGCTA, for which the PBM binding z-score was 1.15.
As for CAAACTAGGTCACCGGAAGGTCAAAGTGCGCATG, the figure is 6.18; as for TCTAGCAGGCCAGAGGGACACTCAAGAGGTACGG, -0.463; as for AGACCGAGGGCAATGAGTTGATAGCACGGGTGGC, 4.82.
CAGCCGAGGTCAGGGCCAGTATAGGAGGAACGTT: the PBM binding z-score stood at 3.64.
As for AATTCAGGGTCATCGTAGGCCAGAGTACGCACAG, the figure is 5.7; as for GCTGCTAGGTCAGGTTTGTCAGCTAACGGGTACG, 0.236; as for TAGCCTAGGTAATTGGGCCAGTATAGTACGCATC, -0.627.
The sequence TCGGGTAGGTTAGTCGGGGCATTCAGCCAACATA displayed a PBM binding z-score of 2.88.
Under TCGAGTAGGTTAGTCGGCGCATTCAGCCAACATA stands -0.0837; under CGATCTAGGTCAAGGACAGTGAATCTCCGCACGC, 0.643.
